Results on 40 molecules are retold here after the supplement of paper PMC3414501.

Structures can show the parent of a compound that is named as a salt. A number with no mark means an inactive call.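 Rule for the calls: active = HIS4 sensitivity z-score above 5 vs DMSO controls; inactive = score 5 or below.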

For this assay, the system named is S. cerevisiae NKY1551 his4x/his4B, sporulating. The assay is described as follows: HIS4 meiotic recombination assay sensitivity score (z-score vs DMSO controls); higher = stronger inhibition of sporulation/recombination, active = hit call of the paper. How it is done:
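NIH Clinical Collection compounds were added 1:100 from stock (about 100 µM final) to S. cerevisiae. Growth: average doubling time (AvgG) over 24 h of BY4741 (wild-type) or AD1-9 (drug-efflux-pump deficient) in rich media. HIS4: the his4x/his4B heteroallelic recombination reporter strain (SK1) was sporulated 5 h with compound at 30°C, then colony density was read on -his plates after 48 h. Sensitivity score = (compound − mean of 8 DMSO controls)/SD of DMSO controls. Hit cutoffs are >2 for growth and >5 for sporulation.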
On to `CCC(=O)O[C@]1(C(=O)SCF)[C@H](C)C[C@H]2[C@@H]3C[C@H](F)C4=CC(=O)C=C[C@]4(C)[C@@]3(F)[C@@H](O)C[C@@]21C` [Fluticasone propionate] (stock concentration (mM, diluted 1:100): 10), for which the “HIS4 meiotic recombination assay sensitivity score” value is -1.24. On to `C[C@@H]1C[C@H]2[C@@H]3C[C@H](F)C4=CC(=O)C(Cl)=C[C@]4(C)[C@@]3(F)[C@@H](O)C[C@]2(C)[C@@]1(O)C(=O)CO` [Halometasone monohydrate] (stock concentration (mM, diluted 1:100): 10), for which the “HIS4 meiotic recombination assay sensitivity score” value was -1.12.

With `CC(C)(C#N)c1cc(Cn2cncn2)cc(C(C)(C)C#N)c1` [Anastrozole] (stock concentration (mM, diluted 1:100): 10), the “HIS4 meiotic recombination assay sensitivity score” value was 0.04. As for `COCCOC(=O)C1=C(C)NC(C)=C(C(=O)OC(C)C)C1c1cccc([N+](=O)[O-])c1` (stereo not given) [Nimodipine] (stock concentration (mM, diluted 1:100): 10), the “HIS4 meiotic recombination assay sensitivity score” value was 4.27. For `CC(=O)NC[C@H]1CN(c2ccc(N3CCOCC3)c(F)c2)C(=O)O1` [Linezolide] (stock concentration (mM, diluted 1:100): 10), the “HIS4 meiotic recombination assay sensitivity score” value was -0.83.

Turning to `Cc1[nH]c(=O)c(C#N)cc1-c1ccncc1` [Milrinone] (stock concentration (mM, diluted 1:100): 10.1), the “HIS4 meiotic recombination assay sensitivity score” value was -0.23. Turning to `c1ccc(-c2ccc(C(c3ccccc3)n3ccnc3)cc2)cc1` (stereo not given) [Bifonazole] (stock concentration (mM, diluted 1:100): 10), the “HIS4 meiotic recombination assay sensitivity score” value was -0.93.

Regarding `O=C(CCNNC(=O)c1ccncc1)NCc1ccccc1` [Nialamide] (stock concentration (mM, diluted 1:100): 10), the “HIS4 meiotic recombination assay sensitivity score” value was -1.89. In the case of `COc1ccc(/C=C/C(=O)Nc2ccccc2C(=O)O)cc1OC` [Tranilast] (stock concentration (mM, diluted 1:100): 10), the “HIS4 meiotic recombination assay sensitivity score” value was 0.1.

Consider `CC1=Nc2ccc(Cl)cc2S(=O)(=O)N1` [Diazoxide] (stock concentration (mM, diluted 1:100): 10), for which the “HIS4 meiotic recombination assay sensitivity score” value is -1.19. Take `COc1cc(N)c(Cl)cc1C(=O)NC1CCN(CCCOc2ccc(F)cc2)CC1OC` (stereo not given) [Cisapride] (stock concentration (mM, diluted 1:100): 10.5): the “HIS4 meiotic recombination assay sensitivity score” value is -0.37.

Take `CNC(=C[N+](=O)[O-])NCCSCc1csc(CN(C)C)n1` [Nizatidine] (stock concentration (mM, diluted 1:100): 10): the “HIS4 meiotic recombination assay sensitivity score” value is -0.53.

Consider `C[C@]12C[C@H](O)[C@H]3[C@@H](CCC4=CC(=O)CC[C@@]43C)[C@@H]1CC[C@@H]2C(=O)CO` [Corticosterone] (stock concentration (mM, diluted 1:100): 10), for which the “HIS4 meiotic recombination assay sensitivity score” value was 1.37. The value for `NC1CCN(c2nc3c(cc2F)c(=O)c(C(=O)O)cn3-c2ccc(F)cc2F)C1` (stereo not given) [Tosufloxacin tosylate] (stock concentration (mM, diluted 1:100): 7) was -2.15; that for `CC(C)[C@H]1CC[C@H](C(=O)N[C@H](Cc2ccccc2)C(=O)O)CC1` [Nateglinide] (stock concentration (mM, diluted 1:100): 10) was -0.37; that for `CCc1oc2ccccc2c1C(=O)c1cc(Br)c(O)c(Br)c1` [Benzbromarone] (stock concentration (mM, diluted 1:100): 10) was -1.58.

For `COc1cc(C(=O)NS(=O)(=O)c2ccccc2C)ccc1Cc1cn(C)c2ccc(NC(=O)OC3CCCC3)cc12` [Zafirlukast] (stock concentration (mM, diluted 1:100): 10), the “HIS4 meiotic recombination assay sensitivity score” value was 1. The value for `CCC1=C[C@H]2CN(C1)Cc1c([nH]c3ccccc13)[C@@](C(=O)OC)(c1cc3c(cc1OC)N(C)[C@H]1[C@@](O)(C(=O)OC)[C@H](OC(C)=O)[C@]4(CC)C=CCN5CC[C@]31[C@@H]54)C2` [Vinorelbine bitatrate] (stock concentration (mM, diluted 1:100): 7.2) was -0.36; that for `CC(C)Oc1ccc2c(=O)c(-c3ccccc3)coc2c1` [Ipriflavone] (stock concentration (mM, diluted 1:100): 10) was -1.16; that for `CN(C)CCC=C1c2ccccc2COc2ccccc21` [Doxepin] (stock concentration (mM, diluted 1:100): 10) was 3.87. In the case of `CCCc1c(OCCCCc2nnn[nH]2)ccc(C(C)=O)c1O` (stock concentration (mM, diluted 1:100): 10), the “HIS4 meiotic recombination assay sensitivity score” value is -2.23.

`Cc1[nH]cnc1CN1CCc2c(c3ccccc3n2C)C1=O` [Alosetron hydrochloride] (stock concentration (mM, diluted 1:100): 8.9): the “HIS4 meiotic recombination assay sensitivity score” value is -3.51. `OC[C@H]1O[C@@H](n2cnc3c(N[C@H]4CCC[C@@H]4O)ncnc32)[C@@H](O)C1O` (stereo not given in full) (stock concentration (mM, diluted 1:100): 10): the “HIS4 meiotic recombination assay sensitivity score” value was 1.26. The value for `COc1ccc2[nH]c([S+]([O-])Cc3ncc(C)c(OC)c3C)nc2c1` (stereo not given) [Esomeprazole mg] (stock concentration (mM, diluted 1:100): 4.8) was 0.32; that for `CCCCC1=NC2(CCCC2)C(=O)N1Cc1ccc(-c2ccccc2-c2nnn[nH]2)cc1` [Irbesartan] (stock concentration (mM, diluted 1:100): 10.1) was -0.26.

On to `C=C1/C(=C\C=C2/CCC[C@]3(C)[C@@H]([C@H](C)/C=C/[C@@H](O)C4CC4)CC[C@@H]23)C[C@@H](O)C[C@@H]1O` [Calcipotriol] (stock concentration (mM, diluted 1:100): 10.1), for which the “HIS4 meiotic recombination assay sensitivity score” value was 2.61. Turning to `C[C@H]1COc2c(N3CCN(C)CC3)c(F)cc3c(=O)c(C(=O)O)cn1c23` [Levofloxacin] (stock concentration (mM, diluted 1:100): 10), the “HIS4 meiotic recombination assay sensitivity score” value is 0.16. Consider `COc1ccc2cc([C@H](C)C(=O)O)ccc2c1` [Naproxen sodium] (stock concentration (mM, diluted 1:100): 10), for which the “HIS4 meiotic recombination assay sensitivity score” value was -0.09.

With `CC(c1cc2ccccc2s1)N(O)C(N)=O` (stereo not given) [Zileuton] (stock concentration (mM, diluted 1:100): 10), the “HIS4 meiotic recombination assay sensitivity score” value was -2.31.

For the molecule `CC(=O)[C@H]1CC[C@H]2[C@@H]3CCC4=CC(=O)CC[C@]4(C)[C@H]3CC[C@]12C` [Progesterone] (stock concentration (mM, diluted 1:100): 10), the “HIS4 meiotic recombination assay sensitivity score” value is 6.09 (active).

`O=C(O[C@@H]1C[C@@H]2C[C@H]3C[C@H](C1)N2CC3=O)c1c[nH]c2ccccc12` [Dolasetron mesylate] (stock concentration (mM, diluted 1:100): 10.4): the “HIS4 meiotic recombination assay sensitivity score” value was -3.34. The value for `CN(C)CC[C@@H](c1ccc(Br)cc1)c1ccccn1` [Dexbrompheniramine maleate] (stock concentration (mM, diluted 1:100): 7.3) was 7.19 (active); that for `CNCC[C@@H](Oc1ccccc1C)c1ccccc1` [Atomexetine hydrochloride] (stock concentration (mM, diluted 1:100): 8.7) was 10.1 (active); that for `COc1cc(-c2ccc(=O)[nH]n2)ccc1OC(F)F` [Zardaverine] (stock concentration (mM, diluted 1:100): 11.7) was -0.18.

On to `CO[C@H]1/C=C/O[C@@]2(C)Oc3c(C)c(O)c4c(O)c(c5c(nc6cc(C)ccn65)c4c3C2=O)NC(=O)/C(C)=C\C=C\[C@H](C)[C@H](O)[C@@H](C)[C@@H](O)[C@@H](C)[C@H](OC(C)=O)[C@@H]1C` [Rifaximin] (stock concentration (mM, diluted 1:100): 10), for which the “HIS4 meiotic recombination assay sensitivity score” value is -0.87. As to `CN(C)CCOc1ccc(/C(=C(/CCCl)c2ccccc2)c2ccccc2)cc1` [Toremifene citrate] (stock concentration (mM, diluted 1:100): 10), the “HIS4 meiotic recombination assay sensitivity score” value is 3.57. In the case of `Oc1ccc(/C=C/c2cc(O)cc(O)c2)cc1` [Resveratrol] (stock concentration (mM, diluted 1:100): 10), the “HIS4 meiotic recombination assay sensitivity score” value was 1.16. Under `OCCN1CCN(CCCN2c3ccccc3Sc3ccc(C(F)(F)F)cc32)CC1` [Fluphenazine hydrochloride] (stock concentration (mM, diluted 1:100): 10) stands 7.55 (active). The value for `Cn1c(NCCN(CCO)CCCc2ccc([N+](=O)[O-])cc2)cc(=O)n(C)c1=O` [Nifekalant hydrochloride] (stock concentration (mM, diluted 1:100): 9.2) was -0.61; that for `CN1CCCCC1CCN1c2ccccc2Sc2ccc([S+](C)[O-])cc21` (stereo not given) [Mesoridazine] (stock concentration (mM, diluted 1:100): 10) was -1.59.
